Data published in PubChem BioAssay (NCATS).
Results filed as inconclusive are left out. Where a call stands in place of a potency, no number is given. A number with no mark means an inactive call. Calls of active or inactive are those of the source. Calls follow the shape of the dose curve; as a rule, active = well fitted curve in the direction sought with a large enough effect; inconclusive = small, poorly fitted or top-dose-only effect, or another doubt; inactive = no such curve, though single readings can be large; an effect the other way counts as inactive or inconclusive.

How the values were obtained:
Hek293T = assay: Primary qHTS to identify gynecologic anti-cancer compounds using libraries of approved drugs and bioactive compounds (AID 1345084); conditions: Gynecologic cancer cell panel viability, ATPlite luminescence, 48 h, control line for the selectivity index; series mostly up to 57.5 µM; also: nearly all actives have a fitted effect of over 55% in size
Outline: (§1)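 Cytotoxicity screen measuring ATP content by luciferase luminescence. Each compound is applied at five concentrations for 48 h at 37 C with 5% CO2.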

JEG-3 = assay: as above; conditions: Gynecologic cancer cell panel viability, ATPlite luminescence, 48 h; series mostly up to 57.5 µM
Outline: as §1

OV90 = assay: as above; conditions: Gynecologic cancer cell panel viability, ATPlite luminescence, 48 h; series mostly up to 57.5 µM
Outline: as §1

SKOV3 = assay: as above; conditions: Gynecologic cancer cell panel viability, ATPlite luminescence, 48 h; series mostly up to 57.5 µM
Outline: as §1

Tov-21-G = assay: as above; conditions: Gynecologic cancer cell panel viability, ATPlite luminescence, 48 h; series mostly up to 57.5 µM
Outline: as §1

Tov112D = assay: as above; conditions: Gynecologic cancer cell panel viability, ATPlite luminescence, 48 h; series mostly up to 57.5 µM
Outline: as §1

PA-1 = assay: as above; conditions: Gynecologic cancer cell panel viability, ATPlite luminescence, 48 h; series mostly up to 57.5 µM
Outline: as §1

[1] = Drug repurposing screens with cells derived from glioblastoma tumor samples (AID 1345199); conditions: GBM patient neurospheres viability, ATP luminescence, 48 h; for Potency: tumour line A; as to all read-outs here: nearly all actives have a fitted effect of over 40% in size
Outline: (§2)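 Four patient lines of CD133+ GBM neurospheres were screened at several concentrations; hits were retested in those lines plus three slower-growing GBM lines, using 48-hour treatment and ATP-based viability.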

astro = assay: as above; conditions: viability, ATP luminescence, 48 h; series mostly up to 45.9 µM
Outline: as §2

[2] = at 45.9 µM (top of the series), tumour line B
[3] = at 45.9 µM (top of the series), tumour line D
[4] = at 46.1 µM (top of the series), tumour line C
Potency is read from the fitted curve at half-maximal effect.

SMILES	Potency (Hek293T)	Potency (JEG-3)	Potency (OV90)	Potency (SKOV3)	Potency (Tov-21-G)	Potency (Tov112D)	Potency (PA-1)	activity, negative = cell killing [1, 2]	activity, negative = cell killing [1, 3]	activity, negative = cell killing [1, 4]	Potency [1]	Potency (astro)
CC[C@H]1CN2CC[C@H]1C[C@@H]2[C@@H](O)c1ccnc2ccc(OC)cc12	inactive	inactive	inactive	inactive	inactive	inactive						
C[C@H]1O[C@@H](O[C@H]2C[C@@H](O)[C@]3(CO)C4C(CC[C@]3(O)C2)[C@@]2(O)CC[C@H](C3=CC(=O)OC3)[C@@]2(C)C[C@H]4O)[C@@H](O)[C@@H](O)[C@H]1O (stereo partly drawn)	355 nM (active)		1120 nM (active)	224 nM (active)	178 nM (active)	112 nM (active)	562 nM (active)					
Cc1cc(C(=O)CN2CCCC2)c(C)n1-c1ccc(F)cc1	inactive	inactive	inactive		inactive	inactive	inactive					
Cc1cccc(NC(=O)N[C@@H]2N=C(c3ccccc3)c3ccccc3N(C)C2=O)c1	inactive	inactive	inactive		inactive	inactive	inactive					
C=C[C@H]1CN2CC[C@H]1C[C@@H]2[C@@H](O)c1ccnc2ccccc12	inactive	inactive	inactive	inactive	inactive	inactive	inactive	-7.16%	-9.4%	15.7%	17800 nM (active)	inactive
O=C1C[C@@H]2OCC=C3CN4CC[C@]56c7ccccc7N1[C@H]5[C@H]2[C@H]3C[C@H]46	inactive	inactive	inactive	inactive	inactive	inactive	inactive	-6.57%	-6.6%	6.33%	12600 nM (active)	inactive
COc1cc2c(cc1OC)[C@@]13CCN4CC5=CCO[C@H]6CC(=O)N2[C@H]1[C@H]6[C@H]5C[C@H]43	inactive	inactive	inactive		inactive	inactive	inactive	-6.02%	-3.06%	1.45%	79.4 nM (active)	inactive
COc1cc(C)[nH]c(=O)c1CNC(=O)c1c(C)n([C@H](C)C2CCOCC2)c2ccccc12	inactive	inactive	inactive		inactive	inactive	inactive					
CO[C@H]1[C@H](O)[C@H](O[C@H]2CC[C@]3(C)C4CC[C@]5(C)[C@H](C6=CC(=O)OC6)CC[C@]5(O)C4CC[C@@H]3C2)O[C@@H](C)[C@@H]1O (stereo partly drawn)	89.1 nM (active)	178 nM (active)	282 nM (active)		31.6 nM (active)		89.1 nM (active)					
CC[C@H]1CN2CC[C@H]1C[C@H]2[C@H](O)c1ccnc2ccc(OC)cc12	inactive	inactive		inactive	inactive	inactive	inactive					
CCOc1ccccc1-n1c(C(C)N2CCN(C(=O)COc3ccc(Cl)cc3)CC2)nc2ccccc2c1=O (stereo not drawn)			inactive	inactive	6310 nM (active)		inactive					
CCC1NC(=O)C2C(Cl)C(Cl)CN2C(=O)C(C(C)O)NC(=O)CC(c2ccccc2)NC(=O)C(CO)NC1=O (stereo not drawn)	inactive	inactive	inactive		inactive	inactive	inactive					
COC1C(O)C(OC2CCC3(C=O)C(CCC4C3CCC3(C)C(C5=CC(=O)OC5)CCC43O)C2)OC(C)C1OC1OC(CO)C(O)C(O)C1O (stereo not drawn)	1000 nM (active)	2240 nM (active)	3550 nM (active)	708 nM (active)	631 nM (active)	316 nM (active)						
COC(=O)C1(C)CCC(O)C2(C)c3cc(O)c(C(C)C)cc3C(O)C(OC(C)=O)C12 (stereo not drawn)	inactive	inactive	inactive		inactive	inactive						
COC(=O)C1(C)CCC(=O)C2(C)c3c(O)cc(C(C)C)cc3C(O)C(OC(C)=O)C12 (stereo not drawn)	inactive	inactive	inactive	inactive	inactive	inactive	inactive					
C[C@H](NC(=O)Cc1cc(F)cc(F)c1)C(=O)N[C@@H]1N=C(c2ccccc2)c2ccccc2N(C)C1=O	inactive	inactive	inactive		inactive	inactive	inactive					
COC1C(O)C(C)OC(OC2C(CO)O[C@@H](O[C@@H]3CC4CCC5C(CC[C@]6(C)[C@@H](C7=CC(=O)OC7)CC[C@]56O)[C@@]4(C)[C@H](O)C3)C(O)C2O)C1O (stereo partly drawn)	2820 nM (active)		4470 nM (active)	2820 nM (active)	1000 nM (active)	501 nM (active)	2820 nM (active)					
N#C[C@@H](O[C@@H]1O[C@H](CO[C@@H]2O[C@H](CO)[C@@H](O)[C@H](O)[C@H]2O)[C@@H](O)[C@H](O)[C@H]1O)c1ccccc1	inactive	inactive	inactive	inactive	inactive	inactive	inactive					
